# In PubChem BioAssay (EPA / NIEHS):
# Where “and” joins values, the source holds several entries; their conditions need not be identical. Equal values may be shown once. Results filed as inconclusive are left out. A structure can be active in one record and inactive in another. Calls of active or inactive are those of the source. How the source made its calls: active means hit-call score of the fitted dose curve at least 0.9, where 1 is the maximum; inconclusive means response in the unintended direction; inactive means score below 0.9.
# Molecular target: rat Thyrotropin Releasing Hormone Receptor (TRH), Trhr (gene 25570) (UniProt Q01717)
# Assay: NVS_GPCR_rTRH: NovaScreen (NVS) G Protein-Coupled Receptor Assay for rat Thyrotropin Releasing Hormone Receptor (TRH) (AID 2283329);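 further: hit means lower bound tracer signal versus DMSO baseline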
# In short: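 Test compounds are screened at 25 uM in duplicate against radioligand binding in rat forebrain membranes, with active pairs followed up over a concentration range. Detection uses filter-based radiodetection after a 4 h exposure.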
# Chain of rat Thyrotropin Releasing Hormone Receptor (TRH), Trhr (gene 25570) (Q01717 whole entry, looked up): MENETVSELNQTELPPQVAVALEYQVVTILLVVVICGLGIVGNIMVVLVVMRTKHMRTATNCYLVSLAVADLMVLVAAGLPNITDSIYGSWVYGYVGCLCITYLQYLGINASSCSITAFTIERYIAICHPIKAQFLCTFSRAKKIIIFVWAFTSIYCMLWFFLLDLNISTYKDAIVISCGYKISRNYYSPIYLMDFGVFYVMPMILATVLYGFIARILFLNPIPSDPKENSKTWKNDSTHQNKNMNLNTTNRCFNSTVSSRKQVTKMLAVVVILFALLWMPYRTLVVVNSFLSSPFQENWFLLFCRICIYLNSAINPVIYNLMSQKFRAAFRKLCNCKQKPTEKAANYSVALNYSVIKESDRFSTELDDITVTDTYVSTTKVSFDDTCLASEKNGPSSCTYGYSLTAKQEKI
row,Compound,outcome
1,CC(=O)CC(C)(C)O,inactive
2,ClC1=C(Cl)C(Cl)(Cl)C(Cl)=C1Cl,inactive
3,Cc1ccc(S(=O)(=O)O)c(C)c1,inactive
4,C#C[C@]1(O)CC[C@H]2[C@@H]3CCC4=CC(=O)CC[C@@H]4[C@H]3CC[C@@]21C,inactive

# Molecular target: human Peripheral-type Benzodiazepine Receptor (PBR), TSPO (gene 706) (UniProt P30536)
# Assay: NVS_MP_hPBR: NovaScreen (NVS) Membrane Protein Assay for human Peripheral-type Benzodiazepine Receptor (PBR) (AID 2283331);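 further: hits reduce radioligand binding relative to DMSO baseline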
# In short: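 Cell-free binding to human colonic membrane preparations measured by filter-based scintillation counting after 1 h. Compounds first run at 25 uM in duplicate, then concentration series for actives; signal loss against DMSO baseline.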
# Chain of human Peripheral-type Benzodiazepine Receptor (PBR), TSPO (gene 706) (P30536 whole entry, looked up): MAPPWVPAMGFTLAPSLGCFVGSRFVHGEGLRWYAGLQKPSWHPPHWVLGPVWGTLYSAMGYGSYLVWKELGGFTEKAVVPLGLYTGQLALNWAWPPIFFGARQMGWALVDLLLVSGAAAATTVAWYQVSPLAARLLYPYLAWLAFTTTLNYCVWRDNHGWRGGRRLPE
Compound,AC50,outcome
CC1=C(/C=C/C(C)=C/C=C/C(C)=C/C(=O)O)C(C)(C)CCC1,18.1 µM (active),–
c1ccc2cc3c(ccc4ccccc43)cc2c1,3.45 µM (active) and 5.17 µM (active) and 12.5 µM (active),–
CC[C@H](c1ccc(O)cc1)[C@@H](CC)c1ccc(O)cc1,795 nM (active) [middle of 4 runs],–
CCN(CC)CCNc1ccc(CNC=O)c2sc3ccc(OC)cc3c(=O)c12,8.04 µM (active),–
NC(=O)N1C(=O)C(C(=O)c2cc(Cl)cs2)c2cc(F)c(Cl)cc21 (centres undefined),0.951 µM (active),–
CCCOC(=O)c1ccc(O)cc1,–,inactive
NC(=O)N(O)[C@@H]1C=C[C@H](Oc2cccc(Oc3ccc(F)cc3)c2)C1,28.5 µM (active),–
Cc1oc(-c2ccccc2)nc1CCOc1ccc(C[C@H](Nc2ccccc2C(=O)c2ccccc2)C(=O)O)cc1,6.36 µM (active),–
O=C(O)Cc1cc(I)c(Oc2cc(I)c(O)c(I)c2)c(I)c1,–,inactive
CCc1ccc(CCOc2ccc(CC3SC(=O)NC3=O)cc2)nc1 (centres undefined),12.1 µM (active),–
CCC(=C(c1ccc(O)cc1)c1ccc(OCCN(C)C)cc1)c1ccccc1,–,inactive

# Molecular target: human Androgen Receptor (AR), AR (gene 367) (UniProt P10275)
# Assay: NVS_NR_hAR: NovaScreen (NVS) Nuclear Receptor Binding Assay for human Androgen Receptor (AR) (AID 2283332)
# In short: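 Radioligand competitive binding, scintillation read-out, in cell-free extract from LnCAP, measured 20 h after dosing. Screened first in duplicate at 25 uM, then concentration series for actives; activity fitted against DMSO.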
# Chain of human Androgen Receptor (AR), AR (gene 367) (P10275 whole entry, looked up): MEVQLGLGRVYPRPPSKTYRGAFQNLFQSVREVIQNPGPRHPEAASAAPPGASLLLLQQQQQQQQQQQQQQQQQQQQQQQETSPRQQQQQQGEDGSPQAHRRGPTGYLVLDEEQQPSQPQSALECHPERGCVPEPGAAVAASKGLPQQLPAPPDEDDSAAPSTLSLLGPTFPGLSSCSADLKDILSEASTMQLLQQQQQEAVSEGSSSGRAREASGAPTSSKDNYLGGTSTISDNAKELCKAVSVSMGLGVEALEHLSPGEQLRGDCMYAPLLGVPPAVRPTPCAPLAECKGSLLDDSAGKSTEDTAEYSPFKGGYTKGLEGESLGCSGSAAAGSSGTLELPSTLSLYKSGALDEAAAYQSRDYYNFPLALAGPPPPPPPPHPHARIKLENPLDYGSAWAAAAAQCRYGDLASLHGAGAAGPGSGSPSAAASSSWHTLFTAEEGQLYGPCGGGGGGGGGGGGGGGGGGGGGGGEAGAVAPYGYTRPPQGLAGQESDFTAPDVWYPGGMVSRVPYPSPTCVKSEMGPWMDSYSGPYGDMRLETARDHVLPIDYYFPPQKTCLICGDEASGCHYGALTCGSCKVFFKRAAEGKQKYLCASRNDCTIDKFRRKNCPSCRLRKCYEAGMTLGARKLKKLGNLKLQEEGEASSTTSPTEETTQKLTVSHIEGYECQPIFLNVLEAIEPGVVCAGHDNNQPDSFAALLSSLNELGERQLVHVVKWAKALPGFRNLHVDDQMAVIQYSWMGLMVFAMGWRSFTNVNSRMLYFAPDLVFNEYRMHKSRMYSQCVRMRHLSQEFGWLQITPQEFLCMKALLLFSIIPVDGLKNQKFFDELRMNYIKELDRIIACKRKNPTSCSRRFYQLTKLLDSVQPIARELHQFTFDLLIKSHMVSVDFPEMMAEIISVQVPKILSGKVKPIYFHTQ
Compound,AC50,outcome
Oc1cc2ccccc2c2ccccc12,19.2 µM (active),–
CC[C@H](c1ccc(O)cc1)[C@@H](CC)c1ccc(O)cc1,0.416 µM (active),inactive
CCCCCCCCCCCCc1ccccc1S(=O)(=O)O,8.85 µM (active),–
Cc1oc(-c2ccccc2)nc1CCOc1ccc(C[C@H](Nc2ccccc2C(=O)c2ccccc2)C(=O)O)cc1,1.92 µM (active),–
CCC(=C(c1ccc(O)cc1)c1ccc(OCCN(C)C)cc1)c1ccccc1,8.62 nM (active) and 653 nM (active),–

# Molecular target: Voltage-gated inwardly rectifying potassium channel KCNH2 (Homo sapiens) (UniProt Q12809)
# Assay: NVS_IC_hKhERGCh: NovaScreen (NVS) Ion Channel Assay for human Potassium Channel ERG (KhERGCh) (AID 2283333)
# In short: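 Membranes from CHO cells expressing human ERG; displacement of radioligand measured by filtration and scintillation after 0.75 h. Single-concentration duplicate screen at 25 uM, then concentration-response for actives; DMSO baseline.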
# Chain of Voltage-gated inwardly rectifying potassium channel KCNH2 (Homo sapiens) (Q12809 whole entry, looked up): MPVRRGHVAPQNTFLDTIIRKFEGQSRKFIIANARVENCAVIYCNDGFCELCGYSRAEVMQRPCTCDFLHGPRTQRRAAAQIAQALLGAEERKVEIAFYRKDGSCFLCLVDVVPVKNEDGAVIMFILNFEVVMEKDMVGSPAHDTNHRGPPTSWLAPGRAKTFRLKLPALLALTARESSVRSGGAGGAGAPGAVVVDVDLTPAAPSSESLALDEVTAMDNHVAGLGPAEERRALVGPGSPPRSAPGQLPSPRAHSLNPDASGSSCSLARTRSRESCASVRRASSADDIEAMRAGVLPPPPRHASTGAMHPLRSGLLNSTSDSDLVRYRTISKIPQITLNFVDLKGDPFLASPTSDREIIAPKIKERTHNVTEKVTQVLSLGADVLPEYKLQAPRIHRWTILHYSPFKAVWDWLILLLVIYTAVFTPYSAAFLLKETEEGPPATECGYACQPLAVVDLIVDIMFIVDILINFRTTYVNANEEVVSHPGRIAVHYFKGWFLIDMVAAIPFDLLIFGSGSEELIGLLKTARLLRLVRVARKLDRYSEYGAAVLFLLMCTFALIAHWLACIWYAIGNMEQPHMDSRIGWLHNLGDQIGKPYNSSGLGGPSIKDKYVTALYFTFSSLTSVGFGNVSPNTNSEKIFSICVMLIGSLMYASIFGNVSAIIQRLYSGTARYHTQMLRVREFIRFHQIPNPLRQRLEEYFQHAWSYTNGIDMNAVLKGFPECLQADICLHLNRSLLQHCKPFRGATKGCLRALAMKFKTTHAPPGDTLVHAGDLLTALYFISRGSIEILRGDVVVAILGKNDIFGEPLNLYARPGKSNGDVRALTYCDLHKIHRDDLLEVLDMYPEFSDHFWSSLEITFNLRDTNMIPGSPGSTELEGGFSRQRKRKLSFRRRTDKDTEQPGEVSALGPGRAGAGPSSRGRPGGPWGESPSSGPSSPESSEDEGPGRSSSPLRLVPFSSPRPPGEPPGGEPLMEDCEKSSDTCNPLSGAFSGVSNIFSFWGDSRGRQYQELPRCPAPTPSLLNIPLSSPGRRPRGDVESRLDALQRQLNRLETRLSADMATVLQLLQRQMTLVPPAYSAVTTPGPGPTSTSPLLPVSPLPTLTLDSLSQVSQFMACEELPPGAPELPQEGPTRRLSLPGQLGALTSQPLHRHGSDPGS
Compound,outcome,AC50
COc1ccc([N+](=O)[O-])cc1N,inactive,–
CC(=O)NC1(c2cccc(F)c2)CCN(CC[C@@]2(c3ccc(Cl)c(Cl)c3)CN(c3ccccc3)C(=O)CO2)CC1,–,14 µM (active)
CCCOc1sc(C(=O)N2CCC(c3cc(CN)ccc3F)CC2)c(C)c1Br,–,7.87 µM (active)
